Consider 40 compounds from PubChem BioAssay (NCI).

About 83,000 compounds went through this panel and 20% of them were active in at least one assay; those are over-represented in the sample as a whole.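 The test compound was applied at a single concentration to cells in 96-well plates for 48 hours, and percent growth was recorded.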 The source made the active and inactive calls.

For this test, the system named is SK-MEL-5 melanoma. Put plainly: NCI-60 one-dose screen, 48 h (100 = growth as untreated, 0 = no growth, -100 = all killed). The note with it: 10 µM unless noted. As to the method:
Growth inhibition of the SK-MEL-5 human tumor cell line is measured as a screen for anti-cancer activity. Cells are grown in 96 well plates and exposed to the test compound for 48 hours. Compounds are tested at a single concentration, which is 10^-5 M for most compounds. The reported endpoint is percent growth (GI% or GIPRCNT), where numbers from 0 - 100% represent growth inhibition, and numbers from -100% - 0 represent cell death. For example, a value of 40 represents 60% growth inhibition. A value of 0 means no net growth occurred over the course of the experiment. A value of -40 indicates 40% of cells at the beginning of the experiment died by the end of the experiment. A value of -100 means all cells are dead at the end of the experiment.
NCI-60 Human Tumor Cell Lines Screen was performed using the standard one-dose NCI protocol, which is described in more detail at https://dtp.cancer.gov/discovery_development/nci-60/default.htm.
Compounds with GIPRCNT values below 10 were considered active. Activity score was based on GIPRCNT using the following formula: […]
Score is 0 for GIPRCNT values of 100 or above, 50 for GIPRCNT values of 0, and 100 for GIPRCNT values of -100.
With `COc1ccc(-c2nc(SCCC(C)C)nc(Nc3ccc(C(=O)O)cc3)c2C#N)cc1`, the growth was 73.9% (inactive). Under `C=C1C(=O)O[C@H]2[C@H]1CC/C(COC(=O)NCc1cn(C)c3ccccc13)=C\CC[C@@]1(C)O[C@@H]21` stands 10.6% (inactive); under `COC(=O)OC1C(O[C@H]2C[C@H]3[C@@H]4CC=C5C[C@@H](O)CC[C@]5(C)[C@H]4CC[C@]3(C)[C@H]2[C@H](C)C(=O)CCC(C)C)OCC(O)C1OC1OCC(O)C(O)C1OC(=O)c1ccc(OC)cc1` (stereo not given in full), -71.5% (active). To `COc1ccc(/C=N/NC(N)=S)c(OC)n1` belongs 93.1% (inactive); to `COc1cc2c(cc1OC)-c1cc(OC)c(OC)cc1C(CN(C)C)C2` (stereo not given), 73.4% [100 µM] (inactive); to `C#Cc1cccc(Nc2nc3cc([N+](=O)[O-])ccc3nc2Nc2ccc(O)cc2)c1`, 47.1% (inactive). To `Nc1c(C(=O)Nc2ccccc2)sc2nc3c(cc12)C(=O)CCC3` belongs 25.7% (inactive).

As for `CC(C)OC1OC(OC(C)C)C(OC(C)C)OC1OC(C)C` (stereo not given), the growth was 110% (inactive).

Take `CCOC(=O)Nc1ccc2nc(Sc3ccc(Cl)cc3)sc2c1`: the growth was 6.76% (active).

Consider `COc1ccccc1/C=N\Nc1ccc([N+](=O)[O-])cn1`, for which the growth was 102% (inactive). To `CN1C(=O)C(C2=NNC(c3ccccc3C(=O)O)C2)C(=O)N(C)C1=O` (stereo not given) belongs 108% (inactive). Under `O=[N+]([O-])c1ccc(N/N=C\c2ccc(O)cc2O)nc1` stands 13.7% (inactive); under `Cc1ccc(C)c(NC(=O)c2sc3c(=O)[nH]cnc3c2C)c1`, 74.4% (inactive); under `CC1OC(n2c3ccccc3c3c4c(c5c6ccccc6[nH]c5c32)C(=O)N(CCN2CCOCC2)C4=O)CC(O)C1O` (stereo not given), 5.46% (active). Under `O=C1N(Cc2ccccc2Cl)c2ccccc2C12NN=C(c1ccccc1)S2` (stereo not given) stands 53.3% (inactive); under `NS(=O)(=O)c1ccc(CCn2c(SCC(=O)N/N=C/c3ccccc3O)nc3ccccc3c2=O)cc1`, 30.5% (inactive); under `Cc1ccc(Nc2cc(Cl)c([N+](=O)[O-])cc2[N+](=O)[O-])cc1`, 53.6% (inactive). In the case of `COc1cc(C2CC(c3ccc(C)cc3)=NN2C=O)ccc1Oc1nc2c(c(=O)n(C)c(=O)n2C)n1C` (stereo not given), the growth was 58.1% (inactive). Under `CCCCOc1nc2ccc(C)cc2cc1/C=C/C(=O)/C=C(O)/C=C/c1cc2cc(C)ccc2nc1OCCCC` stands 105% (inactive); under `COc1ccc(C2c3cccn3-c3ccccc3N2C(C)=O)cc1` (stereo not given), 96.1% (inactive); under `O=C(N/N=C/c1ccc([N+](=O)[O-])cc1)c1ccccc1Nc1ccnc(C(F)(F)F)c1`, -99% (active). For the compound `CC(C)=CC[C@@H]1CC2(CC=C(C)C)C(=O)C(OC3(C(=O)c4ccccc4)C(=O)C4(CC=C(C)C)C[C@@H](CC=C(C)C)C(C)(C)C(CC=C(C)C)(C4=O)C3=O)(C(=O)c3ccccc3)C(=O)C(CC=C(C)C)(C2=O)C1(C)C` (stereo not given in full), the growth was -77.5% (active). As for `COc1cc(CN(c2ccc(C)cc2)C2OC(=O)c3ccccc32)cc(OC)c1OC` (stereo not given), the growth was 19.9% (inactive).

Consider `O=[N+]([O-])c1ccc(N=Nc2c(NNc3ccc([N+](=O)[O-])cn3)cc(S(=O)(=O)O)c3ccccc23)nc1`, for which the growth is 92% (inactive). To `O=c1c2cc(Cl)ccc2oc2ccc(OCCCCCN3CCCCCC3)cc12` belongs 62.9% (inactive). Under `O=C(/C=C/c1ccccc1)c1c[nH]c2ccccc2c1=O` stands 43.4% (inactive).

With `c1ccc(CCn2cccc2)nc1`, the growth was 109% (inactive). Regarding `CCN1C(=O)C(C)C=C(C)C=C1C` (stereo not given), the growth was 98.1% (inactive). For the compound `CCCCCc1c(C)[nH]c(/C=C2\N=C(c3ccc[nH]3)C=C2Oc2ccc(OC)cc2)c1C`, the growth was -73.6% [100 µM] (active).

`O=C(O)C(CCc1ccccc1)NCc1ccccc1` (stereo not given): the growth is 109% (inactive). On to `Cc1nn(-c2ccccc2)c2nc3c(nc12)C1=NCCN1C(c1ccc(Cl)cc1)N3` (stereo not given), for which the growth is 65.6% (inactive).

On to `Cc1ccc([C@H]2c3[nH]c4ccccc4c3C[C@H]3C(=O)N(CCCCCCC(=O)NO)CC(=O)N23)cc1`, for which the growth is 37.4% (inactive). In the case of `CCc1onc(-c2ccc(OC)cc2)c1-c1ccccc1OCCN(CC)CC`, the growth is 81% (inactive). Under `CC(=O)Nc1c(Br)cc2c(c1Br)Cc1cc(Br)ccc1-2` stands 88.2% (inactive); under `Fc1ccc(-c2nc(-c3ccc(-c4nc5ccc(F)cc5[nH]4)cc3)no2)cc1`, 74.4% (inactive); under `COc1cc(OC)c2sc(-c3ccc(-n4cncc4-c4ccc(OC)c(N)c4)cc3)nc2c1`, 53.1% (inactive). Under `CCCCCCCCCCCCC1CCC(=O)O1` (stereo not given) stands 99.7% (inactive).

Take `C(=Nc1ccc(-c2ccc(N=Cc3ccccc3)cc2)cc1)c1ccccc1`: the growth was 105% (inactive).

Consider `Oc1ccc(-c2nnc3c4[nH]ccc4ncn23)cc1`, for which the growth is 104% (inactive). To `CCCCCCCC/C=C/CCCCCCCC1=NC(C)(C)CN1c1ccccc1` belongs 92.4% (inactive).
